# T1: MYL6 4-151 EF-hand_6 (domain begin residue: 4, domain end residue: 151), P60660
# T1 chain: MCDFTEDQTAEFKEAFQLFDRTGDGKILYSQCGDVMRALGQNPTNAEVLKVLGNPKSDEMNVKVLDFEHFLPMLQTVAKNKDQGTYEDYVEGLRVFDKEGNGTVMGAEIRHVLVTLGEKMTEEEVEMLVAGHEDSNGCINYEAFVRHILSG
# T2: NR1H2 203-460 Hormone_recep (domain begin residue: 203, domain end residue: 460), P55055
# T2 chain: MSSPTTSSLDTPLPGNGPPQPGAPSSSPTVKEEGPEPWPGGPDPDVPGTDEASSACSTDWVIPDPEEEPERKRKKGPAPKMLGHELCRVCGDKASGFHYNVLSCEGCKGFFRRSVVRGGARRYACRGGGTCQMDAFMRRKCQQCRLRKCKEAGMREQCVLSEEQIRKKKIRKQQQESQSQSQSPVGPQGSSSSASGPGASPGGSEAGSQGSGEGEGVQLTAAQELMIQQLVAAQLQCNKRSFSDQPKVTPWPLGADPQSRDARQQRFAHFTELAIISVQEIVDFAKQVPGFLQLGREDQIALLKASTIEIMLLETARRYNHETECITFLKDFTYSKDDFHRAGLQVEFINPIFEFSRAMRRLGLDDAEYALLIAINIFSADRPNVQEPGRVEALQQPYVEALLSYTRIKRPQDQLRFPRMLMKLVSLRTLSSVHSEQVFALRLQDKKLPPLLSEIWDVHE
# T3: NFKBIA 70-282 EF-hand_6 (domain begin residue: 70, domain end residue: 282), P25963
# T3 chain: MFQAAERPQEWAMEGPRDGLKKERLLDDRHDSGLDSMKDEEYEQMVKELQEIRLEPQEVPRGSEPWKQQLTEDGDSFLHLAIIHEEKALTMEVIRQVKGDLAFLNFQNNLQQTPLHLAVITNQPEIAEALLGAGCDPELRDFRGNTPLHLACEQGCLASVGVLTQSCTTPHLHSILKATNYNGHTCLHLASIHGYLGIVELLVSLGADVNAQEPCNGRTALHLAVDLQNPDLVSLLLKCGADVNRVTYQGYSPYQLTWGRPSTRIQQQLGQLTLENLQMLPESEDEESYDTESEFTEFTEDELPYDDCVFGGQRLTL
# T4: MDM4 26-106 SWIB (domain begin residue: 26, domain end residue: 106), O15151
# T4 chain: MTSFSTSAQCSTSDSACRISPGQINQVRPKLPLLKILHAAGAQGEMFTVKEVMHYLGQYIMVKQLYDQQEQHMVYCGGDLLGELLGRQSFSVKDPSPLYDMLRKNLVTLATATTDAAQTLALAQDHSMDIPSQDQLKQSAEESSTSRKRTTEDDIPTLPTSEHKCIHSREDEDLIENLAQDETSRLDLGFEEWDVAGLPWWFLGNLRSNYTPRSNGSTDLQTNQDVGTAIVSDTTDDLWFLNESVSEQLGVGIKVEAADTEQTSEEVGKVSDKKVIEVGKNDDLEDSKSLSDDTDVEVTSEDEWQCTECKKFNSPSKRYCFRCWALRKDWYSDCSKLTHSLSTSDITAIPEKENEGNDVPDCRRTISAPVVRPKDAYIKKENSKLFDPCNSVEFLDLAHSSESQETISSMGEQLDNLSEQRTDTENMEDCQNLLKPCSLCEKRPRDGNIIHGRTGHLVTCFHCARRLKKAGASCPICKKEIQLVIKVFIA
# T5: NUP98 730-880 Nucleoporin2 (domain begin residue: 730, domain end residue: 880), P52948
# T5 chain: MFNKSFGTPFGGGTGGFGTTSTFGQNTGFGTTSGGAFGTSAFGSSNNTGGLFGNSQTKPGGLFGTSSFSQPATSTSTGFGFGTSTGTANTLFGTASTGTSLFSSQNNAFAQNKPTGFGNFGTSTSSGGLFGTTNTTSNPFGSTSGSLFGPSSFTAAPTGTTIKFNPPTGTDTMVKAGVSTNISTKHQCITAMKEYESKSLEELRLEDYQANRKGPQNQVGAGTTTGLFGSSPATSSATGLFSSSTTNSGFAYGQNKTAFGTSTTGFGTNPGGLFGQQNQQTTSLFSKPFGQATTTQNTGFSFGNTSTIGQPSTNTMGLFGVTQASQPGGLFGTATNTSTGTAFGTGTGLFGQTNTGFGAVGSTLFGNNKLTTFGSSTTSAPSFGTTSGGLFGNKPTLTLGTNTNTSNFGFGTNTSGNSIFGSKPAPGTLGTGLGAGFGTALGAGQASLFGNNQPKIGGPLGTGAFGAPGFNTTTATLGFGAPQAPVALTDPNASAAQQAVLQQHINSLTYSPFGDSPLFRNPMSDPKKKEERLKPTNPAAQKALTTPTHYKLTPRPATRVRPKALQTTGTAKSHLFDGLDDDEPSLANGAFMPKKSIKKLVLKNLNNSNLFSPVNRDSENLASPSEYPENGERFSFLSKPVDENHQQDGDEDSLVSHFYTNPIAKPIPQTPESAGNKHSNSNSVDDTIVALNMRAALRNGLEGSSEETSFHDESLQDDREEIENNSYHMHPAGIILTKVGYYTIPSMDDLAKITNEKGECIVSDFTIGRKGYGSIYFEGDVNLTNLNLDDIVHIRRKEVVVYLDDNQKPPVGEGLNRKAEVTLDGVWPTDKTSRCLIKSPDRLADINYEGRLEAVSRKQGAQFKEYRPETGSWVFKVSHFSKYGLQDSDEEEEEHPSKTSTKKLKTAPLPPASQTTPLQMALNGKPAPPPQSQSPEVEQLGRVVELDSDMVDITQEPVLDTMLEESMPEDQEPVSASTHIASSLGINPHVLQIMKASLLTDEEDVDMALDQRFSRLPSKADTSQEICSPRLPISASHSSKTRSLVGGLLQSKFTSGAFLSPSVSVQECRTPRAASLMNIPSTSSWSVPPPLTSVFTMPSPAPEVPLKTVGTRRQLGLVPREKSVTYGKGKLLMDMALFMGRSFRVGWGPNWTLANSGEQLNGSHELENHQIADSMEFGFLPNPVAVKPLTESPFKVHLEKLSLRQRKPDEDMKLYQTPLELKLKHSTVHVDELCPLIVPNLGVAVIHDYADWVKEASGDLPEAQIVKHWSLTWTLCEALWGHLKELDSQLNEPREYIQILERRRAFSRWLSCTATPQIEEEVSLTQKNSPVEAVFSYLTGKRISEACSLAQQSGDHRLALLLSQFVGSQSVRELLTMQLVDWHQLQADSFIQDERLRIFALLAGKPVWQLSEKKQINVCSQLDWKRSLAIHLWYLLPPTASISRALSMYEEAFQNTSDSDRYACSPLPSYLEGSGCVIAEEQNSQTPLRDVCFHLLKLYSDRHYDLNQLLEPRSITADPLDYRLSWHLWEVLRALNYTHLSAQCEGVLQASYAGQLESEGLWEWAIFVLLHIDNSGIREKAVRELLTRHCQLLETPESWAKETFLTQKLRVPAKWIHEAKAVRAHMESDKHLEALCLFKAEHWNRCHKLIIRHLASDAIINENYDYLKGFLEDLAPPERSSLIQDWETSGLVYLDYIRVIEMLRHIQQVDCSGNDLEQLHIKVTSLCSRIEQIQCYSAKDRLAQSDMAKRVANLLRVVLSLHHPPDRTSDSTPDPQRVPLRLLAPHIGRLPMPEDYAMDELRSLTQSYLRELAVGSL
# T6: NR1H3 204-447 Hormone_recep (domain begin residue: 204, domain end residue: 447), Q13133
# T6 chain: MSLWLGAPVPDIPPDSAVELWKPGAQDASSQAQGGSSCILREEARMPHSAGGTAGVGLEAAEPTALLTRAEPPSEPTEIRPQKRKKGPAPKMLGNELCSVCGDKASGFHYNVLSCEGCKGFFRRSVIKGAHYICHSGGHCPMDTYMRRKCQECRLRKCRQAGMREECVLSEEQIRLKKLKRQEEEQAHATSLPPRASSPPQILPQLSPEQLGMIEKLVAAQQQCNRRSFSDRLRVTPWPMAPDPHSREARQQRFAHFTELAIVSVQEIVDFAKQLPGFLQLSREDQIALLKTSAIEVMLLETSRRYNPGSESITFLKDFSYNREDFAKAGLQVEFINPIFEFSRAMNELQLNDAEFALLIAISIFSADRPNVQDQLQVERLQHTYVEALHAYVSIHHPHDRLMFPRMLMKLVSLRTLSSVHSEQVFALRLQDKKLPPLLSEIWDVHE
# Assays:
# Test in all cases: phage ELISA signal ratio (GST-PRM binding over GST background); higher = stronger binding of peptide-phage to the PRM
# [1] = target: T1, MYL6 4-151 EF-hand_6 (domain begin …
# Procedure, shortened: (§1)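 Five rounds of selection were carried out against human peptide recognition domains fused to the C-terminus of glutathione S-transferase (GST) and expressed in 96-well plates. The M13 phage library presented randomized hexadecapeptides, cysteine-free and glycine-flanked, on the gene-8 major coat protein. For each value, the phage ELISA signal on the GST-domain fusion was divided by the signal on GST alone.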
# [2] = target: MAD2L1 2-205 HORMA (domain begin residue: 2, domain end residue: 205), Q13257
# Procedure, shortened: as §1
# [3] = target: T2, NR1H2 203-460 Hormone_recep (domain …
# Procedure, shortened: as §1
# [4] = target: T3, NFKBIA 70-282 EF-hand_6 (domain begin …
# Procedure, shortened: as §1
# [5] = target: T4, MDM4 26-106 SWIB (domain begin residue: …
# Procedure, shortened: as §1
# [6] = target: T5, NUP98 730-880 Nucleoporin2 (domain …
# Procedure, shortened: as §1
# [7] = target: T6, NR1H3 204-447 Hormone_recep (domain …
# Procedure, shortened: as §1
# Sequence of MAD2L1 2-205 HORMA (domain begin residue: 2, domain end residue: 205), Q13257 (Q13257 whole entry): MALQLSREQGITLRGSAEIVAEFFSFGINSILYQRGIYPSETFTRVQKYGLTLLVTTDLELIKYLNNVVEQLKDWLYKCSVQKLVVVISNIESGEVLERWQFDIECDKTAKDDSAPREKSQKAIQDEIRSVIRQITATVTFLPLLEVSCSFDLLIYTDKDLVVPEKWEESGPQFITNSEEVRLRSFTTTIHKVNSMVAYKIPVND
binder,measurement,setting,value
IFQYIVVQIGNTMYVI,phage ELISA signal ratio,[1],9.03
PQTGHWIKFPKPWLEN,phage ELISA signal ratio,[2],15.5
DNPNLTPGLWSWYTFF,phage ELISA signal ratio,[3],11.4
DQPPPSYSVLTPDVAL,phage ELISA signal ratio,[4],13.8
MPYAQMQFMDYWQELA,phage ELISA signal ratio,[5],21.3
YWEHSNELDYWVEFIA,phage ELISA signal ratio,[4],5.67
same,phage ELISA signal ratio,[6],16.9
QWWVFHVGDQMYWAYV,phage ELISA signal ratio,[1],3.08
MVEQQVFWYLWMELMN,phage ELISA signal ratio,[5],19.4
YFYTQVNGIWYKWVLS,phage ELISA signal ratio,[1],4.86
YMVEEHYYDLMQMLGS,phage ELISA signal ratio,[4],11
FTAQDVLSHMSLWEFT,phage ELISA signal ratio,[5],21.7
WFGMEPEEQSMEWQKW,phage ELISA signal ratio,[4],6.64
EYYPEWDFLWRHMQEP,phage ELISA signal ratio,[7],8.56
DHWWVWGWEAEEYIMP,phage ELISA signal ratio,[3],13.9

# — the supplement of paper PMC7724964
